Assay [1] can be described thus: qHTS profiling for inhibitors of Plasmodium falciparum proliferation (AID 504749).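 On activity, negative = inhibition: 0% = DMSO vehicle and full inhibition = artemisinin control.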 On all read-outs here: nearly all actives have a fitted effect of over 60% in size. To be noted: P. falciparum in erythrocytes, SYBR Green DNA, 72 h; for activity, negative = inhibition: at 28.7 µM (top of the series). In a few lines: (§1)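 SYBR Green fluorescence of parasite DNA, read after lysis and overnight dark incubation, measured growth over 72 h in erythrocyte culture at 0.3% parasitemia and 2.5% hematocrit. Data normalised to DMSO and 0.29 uM artemisinin, with plate-drift correction.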
In general terms: Quantitative high-throughput screening tests each substance at several concentrations.

For the next assay, the system named is 3D7. The description is as above. To be noted: P. falciparum in erythrocytes, SYBR Green DNA, 72 h; series mostly up to 28.7 µM. In a few lines: as §1
Another assay deals with 7G8. Described as above. To be noted: P. falciparum in erythrocytes, SYBR Green DNA, 72 h; series mostly up to 28.7 µM. The essentials: as §1
In another assay the test system is AA1029. The assay is described as above. The conditions noted are these: P. falciparum in erythrocytes, SYBR Green DNA, 72 h; series mostly up to 28.7 µM. In a few lines: as §1
The next assay deals with AS120. The assay is described as above. The conditions noted are these: P. falciparum in erythrocytes, SYBR Green DNA, 72 h; series mostly up to 28.7 µM. The essentials:
as §1

The subject of the next assay is ATS189. The assay is described as above. The conditions noted are these: P. falciparum in erythrocytes, SYBR Green DNA, 72 h; series mostly up to 28.7 µM. The essentials: as §1
A further assay relates to ATS95. The assay is described as above. The conditions noted are these: P. falciparum in erythrocytes, SYBR Green DNA, 72 h; series mostly up to 28.7 µM. The essentials: as §1
The subject of a further assay is C2A. Described as above. The conditions noted are these: P. falciparum in erythrocytes, SYBR Green DNA, 72 h; series mostly up to 28.7 µM. The essentials: as §1

SMILES strings stand for the structures. Results filed as inconclusive are left out. A number with no mark means an inactive call. Calls of active or inactive are those of the source. The call rests on the fitted dose curve; in most records, active means well fitted inhibition curve with a large enough effect; inconclusive means small, poorly fitted or top-dose-only effect; inactive means flat fitted curve, though single readings scatter.
Potency means the concentration at half of the fitted maximal effect.

For `CCCCCCCCCCCCCC[n+]1ccc(C)cc1`, the Potency was 2510 nM (active) in assay [1] (parasite line A); 5620 nM (active) in assay [1] (parasite line B); 2510 nM (active) in the assay with 3D7; 1120 nM (active) in the assay with 7G8; 3980 nM (active) in the assay with AA1029; 3550 nM (active) with AS120. In addition, the Potency is 5620 nM (active) in the assay with ATS189, 2820 nM (active) in the assay with ATS95 and 3160 nM (active) with C2A.

On to `CCNC(=O)[C@@H]1CCCN1C(=O)[C@H](CCCN=C(N)N)NC(=O)[C@H](CC(C)C)NC(=O)[C@@H](Cc1c[nH]c2ccccc12)NC(=O)[C@H](Cc1ccc(O)cc1)NC(=O)[C@H](CO)NC(=O)[C@H](Cc1c[nH]c2ccccc12)NC(=O)[C@H](Cc1cnc[nH]1)NC(=O)[C@@H]1CCC(=O)N1`, for which the Potency in assay [1] (parasite line A) is 4470 nM (active); in assay [1] (parasite line B), 5620 nM (active); with 3D7, 7080 nM (active); with 7G8 it was 1120 nM (active); with AA1029, 3160 nM (active); with AS120, 4470 nM (active). Besides, the Potency in the assay with ATS189 is 8910 nM (active); with ATS95, 4470 nM (active); with C2A, 7080 nM (active).

On to `COC(C(=O)C(O)C(C)O)C1Cc2cc3cc(OC4CC(OC5CC(O)C(O)C(C)O5)C(O)C(C)O4)c(C)c(O)c3c(O)c2C(=O)C1OC1CC(OC2CC(OC3CC(C)(O)C(O)C(C)O3)C(O)C(C)O2)C(O)C(C)O1` (stereo unspecified), for which the Potency is 158 nM (active) in assay [1] (parasite line A); 224 nM (active) in assay [1] (parasite line B); 282 nM (active) in the assay on 3D7; 70.8 nM (active) with 7G8; 141 nM (active) in the assay on AA1029; 112 nM (active) in the assay with AS120. Moreover, the Potency in the assay with ATS189 is 282 nM (active); with ATS95, 178 nM (active); in the assay with C2A, 251 nM (active).

As to `CCN(CC)Cc1cc(Nc2ccnc3cc(Cl)ccc23)ccc1O`, the Potency in assay [1] (parasite line A) was 35.5 nM (active); in assay [1] (parasite line B) it was 39.8 nM (active); in the assay on 3D7, 28.2 nM (active); with 7G8, 35.5 nM (active); with AA1029 it was 63.1 nM (active); with AS120, 44.7 nM (active). Also, the Potency was 141 nM (active) in the assay with ATS189, 63.1 nM (active) in the assay on ATS95 and 56.2 nM (active) in the assay on C2A.

For `C[C@]12O[C@H](C[C@]1(O)CO)n1c3ccccc3c3c4c(c5c6ccccc6n2c5c31)CNC4=O`, the Potency in assay [1] (parasite line A) was 398 nM (active); in assay [1] (parasite line B), 447 nM (active); in the assay with 3D7 it was 224 nM (active); in the assay on 7G8 it was 100 nM (active); with AA1029 it was 316 nM (active); in the assay on AS120, 251 nM (active). Further, the Potency with ATS189 was 316 nM (active); in the assay with ATS95, 355 nM (active); in the assay on C2A, 316 nM (active).

Regarding `C[C@@H]1CCC2[C@@H](C)[C@@H](O)O[C@@H]3O[C@@]4(C)CC[C@@H]1[C@@]23OO4` (stereo partly specified), the Potency was 1.4 nM (active) in assay [1] (parasite line A); 1.8 nM (active) in assay [1] (parasite line B); 3.5 nM (active) in the assay with 3D7; 0.8 nM (active) with 7G8; 2.2 nM (active) in the assay with AA1029; 1.6 nM (active) in the assay with AS120. The Potency in the assay on ATS189, in the assay on ATS95 and in the assay on C2A was 2.2 nM (active) each time.

For the compound `Cc1ccccc1`, the activity, negative = inhibition in assay [1] (parasite line A) is 1.71%; in assay [1] (parasite line B) it was 0.119%. Moreover, the Potency entry in the assay on 3D7, in the assay with 7G8, in the assay with AA1029, in the assay with AS120, in the assay with ATS189 and in the assay on ATS95 was “inactive” throughout. The Potency result in the assay with C2A is “inactive”.

Turning to `CCCCCCC(O)C/C=C/CCCCCCCC(=O)O` (stereo unspecified), the activity, negative = inhibition in assay [1] (parasite line A) is -1.16%; in assay [1] (parasite line B), 3.04%. Also, the Potency entry with 3D7, in the assay on 7G8, in the assay on AA1029, in the assay with AS120, in the assay with ATS189 and in the assay with ATS95 was “inactive” each time. For the same compound, in the assay on C2A, the Potency entry was “inactive”.

With `CC(NNC(=O)c1ccccc1)c1ccccc1` (stereo unspecified), the activity, negative = inhibition was 2.16% in assay [1] (parasite line A) and 14.7% in assay [1] (parasite line B). In addition, the Potency result in the assay with 3D7, with 7G8, in the assay on AA1029, in the assay on AS120, in the assay on ATS189 and in the assay with ATS95 was “inactive” in each case. The Potency entry in the assay on C2A is “inactive”.

Turning to `Nc1c(N=Nc2ccc(-c3ccc(N=Nc4cc(S(=O)(=O)O)c5ccccc5c4N)cc3)cc2)cc(S(=O)(=O)O)c2ccccc12`, the results for the activity, negative = inhibition in assay [1] (parasite line A) and in assay [1] (parasite line B) were 6.43% and -3.17%, respectively. Moreover, the Potency result in the assay on 3D7, in the assay on 7G8, in the assay on AA1029, with AS120, with ATS189 and with ATS95 was “inactive” each time. In addition, the Potency result with C2A is “inactive”.

Turning to `C=CCSSSCC=C`, the activity, negative = inhibition in assay [1] (parasite line A) is 1.87%; in assay [1] (parasite line B), 3.6%. For the same compound, the Potency result with 3D7, in the assay with 7G8, in the assay with AA1029, in the assay on AS120, in the assay on ATS189 and with ATS95 was “inactive” each time. Also, the Potency entry with C2A is “inactive”.

On to `IC(I)I`, for which the activity, negative = inhibition in assay [1] (parasite line A) is 0.888%; in assay [1] (parasite line B), 2.57%. Moreover, the Potency result in the assay with 3D7, in the assay with 7G8, in the assay on AA1029, in the assay with AS120, with ATS189 and in the assay with ATS95 was “inactive” in each case. Further, the Potency result in the assay on C2A is “inactive”.

With `COC(F)(F)C(Cl)Cl`, the activity, negative = inhibition was 16.9% in assay [1] (parasite line A) and -4.97% in assay [1] (parasite line B). Also, the Potency result in the assay with 3D7, in the assay with 7G8, in the assay with AA1029, with AS120, in the assay on ATS189 and in the assay with ATS95 was “inactive” each time. Further, the Potency result in the assay on C2A was “inactive”.

As to `CCCC(=O)Nc1ncnc2c1ncn2C1OC2COP(=O)(O)OC2C1OC(=O)CCC` (stereo unspecified), the figures for the activity, negative = inhibition in assay [1] (parasite line A) and in assay [1] (parasite line B) were 6.84% and -4.45%, respectively. Moreover, the Potency result in the assay on 3D7, with 7G8, in the assay on AA1029, in the assay with AS120, in the assay with ATS189 and with ATS95 was “inactive” throughout. The Potency result in the assay with C2A was “inactive”.

The values are drawn from PubChem BioAssay (NCATS).
